Results on 36 compounds are retold here after PubChem BioAssay.

Calls of active or inactive are those of the source.

The nature of this assay: fission yeast growth modulation, primary screen, strain 972, OD600, 24 h, no modulator (AID 1090).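 Further: basal condition with compound alone and no growth modifier present; test concentration not given here.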 Conditions: S. pombe 972 growth, higher = more signal, called active from +8 up or from −8 down.
In the case of `C=CCC(OC(C)=O)[C@@H]1[C@@H](N(Cc2cccc3ccccc23)C(=O)c2ccc(-c3ccccc3)cc2)c2cc(OCCCO)ccc2N1C(=O)Cc1ccc2ccccc2c1` (stereo partly specified), the z-score is 0.072 (inactive). Take `O=C(NC1CC1)[C@@H]1c2ccccc2C(=O)N(Cc2ccc(OC(F)(F)F)cc2)[C@H]1c1ccc(CO)cc1`: the z-score was -0.636 (inactive). The figure for `O=C(NC1CC1)[C@@H]1c2ccccc2C(=O)N(CC23CC4CC(CC(C4)C2)C3)[C@H]1c1ccc(CO)cc1` is -0.682 (inactive). In the case of `CC(=O)NCCCC[C@@H]1NC(=O)[C@H]2C[C@@H](C(=O)NCCCCCCNC(=O)CS)[C@@H](c3cccc(OCCO)c3)N2C1=O`, the z-score is 0.257 (inactive).

Take `O=C1O[C@@H](c2ccccc2)[C@@H](c2ccccc2)N2[C@@H](c3ccc(OCCO)cc3)[C@]3(C(=O)Nc4ccc(C#CC5(O)CCCCCC5)cc43)[C@@H](C(=O)O)[C@H]12`: the z-score is -0.256 (inactive). Consider `COC(=O)[C@@]1(Cc2ccccc2)[C@H]2c3cc(C(=O)N(C)C)n(Cc4ccc(C(F)(F)F)nc4)c3C[C@H]2CN1C(=O)c1ccccc1`, for which the z-score was 1.28 (inactive). `CN1C(=O)C2C(C1=O)C1C=C(c3ccc(CO)cc3)C2C(C2CC2)N1C` (stereo unspecified): the z-score was -1.36 (inactive). Turning to `O=C1C=C(c2ccccc2)C(=O)C2=C1CC([C@H]1Oc3ccccc3S(=O)(=O)N3CCC[C@@H]13)=CC2`, the z-score is -3.32 (inactive).

On to `C=C(COC)C(=O)CC[C@@H](OC(C)=O)c1ccccc1OCCO`, for which the z-score is -3.27 (inactive). Then `COCCOC(=O)N1C(=O)[C@@]2(c3cc(C#CCCO)ccc31)[C@H](c1ccccc1OCCO)N1[C@H](c3ccccc3)[C@H](c3ccccc3)OC(=O)[C@H]1[C@@H]2C(N)=O`, with 0.142 (inactive). On to `CCCCCCc1nc(Cc2cc(OC)c(OC)c(OC)c2)cc2c1[Si](C(C)C)(C(C)C)O[C@H]2c1ccccc1`, for which the z-score is 0.87 (inactive). The figure for `COC(=O)[C@]1(CCC(=O)OC(C)(C)C)N=C(c2ccc(OCCCO)cc2)O[C@@H]1c1ccccc1N=[N+]=[N-]` is -0.491 (inactive); for `C[C@@H]1ON(c2ccc(I)cc2)[C@H](c2cccc(NC(=O)OCC3c4ccccc4-c4ccccc43)c2)[C@H]1C(=O)N1C(=O)OC[C@H]1Cc1ccccc1` it is 0.534 (inactive); for `CC1CC/C=C\[C@H]2OC34C=CCN(C(C)(C)C)C(=O)[C@H]3N(CCCO)C(=O)[C@@H]4C2C(=O)O1` (stereo partly specified) it is 0.743 (inactive). As to `COc1ccc([Si](C)(C)[C@H]2[C@H](CC(=O)N3Cc4ccccc4C[C@H]3CO)O[C@@]3(C(=O)N(c4ccccc4)c4ccccc43)[C@@H]2C)cc1`, the z-score was -1.61 (inactive). Turning to `CCCNC(=O)[C@@]1(Sc2ccc(C)cc2)CC(=O)N(Cc2ccccc2Cl)[C@@H]1c1ccc(CO)cc1I`, the z-score is -3.81 (inactive). On to `N#Cc1ccc(-c2cccc(=O)o2)cc1`, for which the z-score was -0.537 (inactive).

For the compound `CCCCC(O)C1C=CC2C(=O)N(c3ccccc3)C(=O)C2N1Nc1ccccc1` (stereo unspecified), the z-score is -1.32 (inactive). As for `CC(C)=CCCC=C(C)C(O)C1C=CC2C(=O)N(c3ccccc3)C(=O)C2N1Nc1ccc(C#N)cc1` (stereo unspecified), the z-score is 0.0768 (inactive).

`COCCOC(=O)N1C(=O)[C@@]2(c3cc(C#CC4(O)CCCCCC4)ccc31)[C@H](c1ccc(O)cc1)N1[C@H](c3ccccc3)[C@H](c3ccccc3)OC(=O)[C@H]1[C@@H]2C(=O)N1CCCCCCC1`: the z-score is 0.056 (inactive). Then `COCCOC(=O)N1C(=O)[C@@]2(c3cc(C#Cc4ccc(OC)cc4)ccc31)[C@H](c1ccc(OCCO)cc1)N1[C@H](c3ccccc3)[C@H](c3ccccc3)OC(=O)[C@H]1[C@@H]2C(=O)NC[C@H](O)c1ccccc1`, with 2.29 (inactive); and `O=C(N1CCOCC1)[C@@]1(Cc2ccccc2)COC(c2ccc(OCCCO)cc2)=N1`, with -5.55 (inactive); and `COC(=O)c1cccc([C@H]2OC(=CC(=O)OC(C)C)C[C@@H](c3cccc(C(=O)OC)c3)O2)c1`, with -2.24 (inactive). Consider `CN1C(=O)[C@@H]2[C@@H](CC(COc3ccccc3)=C3[C@@H](CCc4ccccc4)OB(O)C[C@@H]32)C1=O`, for which the z-score is -0.793 (inactive).

As to `C=C(COC)C(=O)CC[C@@H](OC(=O)c1ccccc1-c1ccccc1C(=O)O)c1ccc(OCCO)cc1`, the z-score was -0.943 (inactive).

Take `C=C(CCCC)C(=O)CC[C@H](OC(=O)c1ccccc1-c1ccccc1C(=O)O)c1ccc(OCCO)cc1`: the z-score is -1.48 (inactive). Then `C[N+](C)(C)CCCC[C@@H]1NC(=O)[C@H]2C[C@@H](C(=O)NCCCCCNC(=O)CS)[C@@H](c3cccc(OCCO)c3)N2C1=O`, with -0.693 (inactive); and `CC(C)NC(=O)[C@@]1(c2ccc([N+](=O)[O-])cc2)CC(=O)N(CC23CC4CC(CC(C4)C2)C3)[C@@H]1c1ccc(CO)cc1`, with -0.822 (inactive). On to `CC(=O)OCC1C2CC[C@H]3C(OCc4ccc(F)cc4C(F)(F)F)OC[C@]4(C)[C@H]3C2=C(CN4C(=O)OC(C)(C)C)[C@H](C)C1COC(C)=O` (stereo partly specified), for which the z-score is 2.04 (inactive). With `CC(C)(C)OC(=O)CC[C@]1(C(=O)NCC(O)CO)N=C(c2ccc(OCCCO)cc2)O[C@H]1c1ccccc1N=[N+]=[N-]` (stereo partly specified), the z-score was -0.0793 (inactive). With `CCOC(=O)C1=CCC(c2cc3ccccc3[nH]2)N(CCN2CC(C(=O)OCC)=CCC2c2cc3ccccc3[nH]2)C1` (stereo unspecified), the z-score was 0.97 (inactive).

`COCC(=C=CC[C@H](O)c1ccccc1OCCO)C[C@H](O)COCc1ccccc1`: the z-score is -1.15 (inactive). For the compound `CN(C)CCCCNC(=O)[C@H]1C[C@H]2C(=O)N3CCC[C@H]3C(=O)N2[C@H]1c1cccc(OCCO)c1`, the z-score was 1.68 (inactive). Take `COCCCNC(=O)[C@@H]1c2ccccc2C(=O)N(Cc2ccc(OC(F)(F)F)cc2)[C@H]1c1ccc(CO)cc1`: the z-score is -0.153 (inactive). With `COc1ccc(C#Cc2ccc3c(c2)[C@]2(C(=O)N3)[C@H](C(=O)O)[C@H]3C(=O)O[C@H](c4ccccc4)[C@H](c4ccccc4)N3[C@@H]2c2ccccc2OCCO)cc1`, the z-score is 0.549 (inactive). As to `O=C1O[C@H](Cc2ccccc2)[C@@H]2[C@H]3C=CCCC=C3CN2[C@H]1Cc1ccc(O)cc1`, the z-score was -1.54 (inactive).
